AMA1 RON2 block: AMA1-RON2 (P. falciparum) interaction inhibition; AlphaScreen AMA1-biotinylated RON2 peptide binding; Potency, µM (series often up to 58.2 µM), inactives show top-dose activity change, negative = inhibition, hits mostly inhibitors; 360,000 compounds, 0.2% hits; AID 720542;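 note: 0% = vehicle wells and -100% = peptide control; nearly all actives have a fitted effect of over 45% in size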
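AMA1 (3D7) with his tag at 25 nM final met compounds first, then biotinylated RON2 peptide at 25 nM; detection used donor plus acceptor beads, 10 µg/mL apiece, read by AlphaScreen after 30 min at room temperature.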
Pf growth 48h: inhibits P. falciparum growth in the first generation, 48 h; AID 504832; 310,000 compounds, 5.9% hits; Potency, µM (series often up to 28.7 µM), for inactives: at the highest dose activity change, negative = inhibition, most hits filed as inhibitors; P. falciparum luciferase growth in erythrocytes, 48 h; note: % is set by controls: 0 for no effect and ±100 for the full control effect
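Firefly luciferase activity from engineered P. falciparum reports growth; inhibitors lower the luminescent signal. Cultures contained 2% hematocrit erythrocytes at 0.1% final parasitemia.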
Pf growth 96h: inhibits malaria parasite growth, 96 h; P. falciparum luciferase reporter growth, 96 h; Potency, µM (doses to about 28.7 µM), without a hit: top-dose activity change, negative = inhibition, hits mostly inhibitors; 320,000 compounds, 6.9% hits; AID 504834; note: % is set by controls: 0 for no effect and ±100 for the full control effect
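Luminescence readout: decreased luciferase signal marks inhibited growth of reporter-expressing P. falciparum in infected red cells (2% hematocrit, 0.05% parasitemia final), exposed to compound two generations (96 h, 37 C, 5% CO2).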
Sm TGR inh: blocks Schistosoma mansoni thioredoxin glutathione reductase; purified TGR, DTNB reduction, TNB absorbance 405 nm; Potency, µM (doses to about 114 µM), inactives show at the highest dose activity change, negative = inhibition, actives largely listed as inhibitors; 360,000 compounds, 3% hits; AID 485364; note: % is set by controls: 0 for no effect and ±100 for the full control effect; nearly all actives have a fitted effect of over 60% in size
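Kinetic colorimetric format: TGR-catalysed, NADPH-driven DTNB reduction monitored via TNB absorbance. Enzyme dispensed at 20 nM; compound exposure 15 min at room temperature before reaction start.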
NS1 inh: blocks influenza NS1 protein function. Potency, µM (highest dose often 46.1 µM), for the others: at the top dose activity, positive = more growth. 270,000 compounds, 0.4% hits. AID 2326; calls by dose curve; note: actives are rising curves; nearly all actives have a fitted effect of over 50% in size
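Compounds were scored for reversing the slow growth caused by influenza A NS1 in S. cerevisiae, measured by optical density at 600 nm. Assay medium contained 2% galactose at pH 6.0; NS1-free yeast of the same strain were the positive control.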
Numbers without * were called inactive; ? = inconclusive; . = no result given; [ ] = remark or other dose. Sampled rows, rich in hits. Any-hit rate of the full collection: about 11%. Unless noted, calls come from the whole dose curve; as a rule, active = well fitted curve in the direction sought with a large enough effect; inconclusive = small, poorly fitted or top-dose-only effect, or another doubt; inactive = no such curve, though single readings can be large; an effect the other way counts as inactive or inconclusive. Potency is the fitted concentration of half-maximal effect.

SMILES	AMA1 RON2 block	Pf growth 48h	Pf growth 96h	Sm TGR inh	NS1 inh
Cn1c(SCC(=O)NC2CCCC2)nnc1-c1cccs1	-14.4%	-0.3%	20.8%	-0.1%	20.1%
O=C(NCCCn1ccnc1)c1cc(Cl)cc(Cl)c1	-3.0%	-2.3%	-4.6%	-10.6%	2.3%
CN(C)CCN(C(=O)c1ccc(N2C(=O)CCC2=O)cc1)c1nc2cc3c(cc2s1)OCO3	-6.8%	9.9%	15.9%	20µM*	.
Nc1c(C(=O)Nc2ccc(Br)cc2)sc2nc(-c3ccco3)ccc12	2.6%	-52.9%	0.0%	0.794µM*	18.9%
Cc1ccc(C2/C(=C(/O)c3ccccc3)C(=O)C(=O)N2CCN2CCOCC2)o1 (stereo not given)	1.3%	30.6%	-24.0%	44.7µM*	-11.5%
COc1ccc(NC(=O)c2cccs2)cn1	-8.2%	17.6%	102.0%	14.5%	-48.9%
CCCCC1CCC(C(=O)N2CC(=O)Nc3ccc(Cl)cc3C2c2ccc(F)cc2)CC1 (stereo not given)	.	.	.	2.1%	.
COc1ccc(C)cc1NC(=O)n1ncc2cc(Cl)ccc21	0.9%	11.4%	3.29µM*	5.6%	-3.4%
COC(=O)C(C(=O)OC)C(CC(=O)c1ccc(C)cc1)c1cc(OC)c(OC)c(OC)c1 (stereo not given)	-5.7%	-6.7%	?	3.9%	-14.2%
CN1CCN(NC(=O)Nc2cc(Cl)cc(Cl)c2)CC1	-5.1%	-10.4%	43.8%	-8.0%	-3.2%
Cc1n[nH]c(C)c1CN(C)C(=O)C1CCC(=O)N(CC2CCCCC2)C1 (stereo not given)	0.1%	?	?	-12.2%	6.8%
CCc1nc(SCc2cc(=O)c3cc(F)ccc3[nH]2)n[nH]1	.	.	.	3.9%	.
O=C(Cc1cccc(NC(=O)C2CCN(C(=O)CCc3ccccc3)CC2)c1)Nc1cccc(C(=O)N2CCCC2)c1	-3.1%	11.7µM*	?	-9.8%	.
COc1cccc(N(C(=O)Cn2nnc(-c3cccs3)n2)C(C(=O)NC2CCCCC2)c2ccncc2)c1 (stereo not given)	10.7%	-13.6%	?	-7.7%	17.5%
CCOC(=O)c1c(NC(=O)CN(CC)CC)sc2c1CCC2	40.5%	11.7µM*	33.2%	-28.3%	-19.1%
CC(C(=O)O)n1nnc2ccccc21 (stereo not given)	-11.2%	32.9%	58.4%	9.4%	-1.6%
CCCOc1ccc(N2C(=O)CC(N(Cc3ccco3)C(=O)CC)C2=O)cc1 (stereo not given)	1.5%	?	51.5%	14.1µM*	4.1%
CC1=C(C(=O)Nc2cccc([N+](=O)[O-])c2)C2(CCC(C)CC2)OC1=O (stereo not given)	-26.9%	?	0.37µM*	-6.9%	.
Cn1c(=O)c(-c2cccc(Cl)c2)c(O)c2ccccc21	15.2%	.	.	.	.
CCn1c(=O)c2cc(C(=O)N(C)c3ccc(OC)cc3OC)sc2c2ccccc21	-7.2%	?	10.4µM*	11.6%	2.8%
CN(CC(=O)Nc1ccccc1Cl)C(=O)COC(=O)c1ccc([N+](=O)[O-])s1	18.8%	.	.	.	.
CCc1csc(CNC(=O)C2CCC(=O)N(Cc3cccc(OC)c3)C2)n1 (stereo not given)	0.7%	.	.	.	.
COc1ccccc1CNC(=O)CS(=O)Cc1nc(-c2ccc(OC)c(OC)c2)oc1C (stereo not given)	-8.2%	2.2%	-1.5%	?	-6.6%
O=C(CN1C(=O)NC2(CCCCCCC2)C1=O)Nc1ccc(Br)cc1Br	3.6%	-23.9%	2.9%	0.3%	.
O=C(CN(CCN1CCOCC1)C(=O)Cn1nnc(-c2ccc(F)cc2)n1)NC1CCCCC1	5.7%	.	6.57µM*	14.6%[11.4 µM]	-13.7%
SMILES	AMA1 RON2 block	Pf growth 48h	Pf growth 96h	Sm TGR inh	NS1 inh
O=[N+]([O-])c1cccc(C2NCC(c3ccccc3Cl)c3c2[nH]c2ccccc32)c1 (stereo not given)	?	-7.2%	13.1µM*	0.5%	.
O=C1OC(c2ccccc2)=C/C1=C/N1CCOCC1	-9.9%	158.9%	?	39.8µM*	3.0%
COc1cccc(CNC(=O)C(CC(C)C)NC(=O)c2ccccc2C)c1 (stereo not given)	2.6%	.	-14.2%	30.2%	-3.3%
CN(C)CCCN(C(=O)c1ccc2c(c1)OCCO2)c1nc2cc3c(cc2s1)OCO3	-12.8%	-12.4%	?	-18.6%	-9.4%
Cc1cc(C)c(NC(=O)CSc2ccc(-c3cccnc3)nn2)c(C)c1	1.0%	13.1%	?	0.1%	.
CC(=O)OCC(=O)C1CCC2C3CCC4=CC(=O)C=CC4(C)C3CCC12C (stereo not given)	-8.6%	.	.	.	.
CN(C)c1ccc(CNc2ccc3c(c2)ncn3C)cc1	26.7µM*	.	53.2%	35.5µM*	0.1%
CC(=O)Nc1cccc2ncccc12	-1.8%	17.3%	4.15µM*	6.4%	7.6%
CN(C)c1ccc(CNC(=O)C2(C)Cc3c(-c4ccc5c(c4)OCO5)ccnc3O2)cc1 (stereo not given)	28.2µM*	.	.	.	.
Cc1ccc(CN2C3CCCC2CC(NC(=O)Nc2cccc(F)c2)C3)cc1 (stereo not given)	-7.4%	1.85µM*	21.3%	12.1%	-2.2%
CC(=O)c1cccc(NC2=NCC(C)S2)c1 (stereo not given)	-2.0%	.	13.1µM*	-28.7%	2.7%
CCN1C=C(Cc2ccc(OC)cc2)C2=C(C1)C(c1ccc(OC)cc1)C(C#N)=C(N)O2 (stereo not given)	-17.6%	?	?	35.5µM*	13.9%
CN(C)S(=O)(=O)c1ccc(Cl)c(-c2nnc3n2CCCCC3)c1	1.0%	0.1%	-0.6%	5.9%	.
Cc1cccc(N2CCN(C(=O)CN3C(=O)COc4ccc(S(=O)(=O)N5CCOCC5)cc43)CC2)c1C	.	.	.	7.8%	.
O=C(c1ccccc1)N1N=C(c2ccccc2)CC1c1ccc2nccnc2c1 (stereo not given)	-4.4%	9.28µM*	?	-1.3%	12.4%
C=CCN(CC=C)S(=O)(=O)c1ccc(NC(=S)NC(=O)c2ccc(-c3ccccc3)cc2)cc1	32.8%	1.47µM*	.	-5.6%	-0.4%
Cc1c(NC(=O)c2ccc(Br)s2)c(=O)n(-c2ccccc2)n1C	?	10.5%[5.75 µM]	?	43.0%	.
Nc1ccc(N=Nc2ccc(N)cc2)cc1	-9.9%	330.8%	343.0%	-12.3%	.
CCCS(=O)(=O)N1CCN(Cc2ccc3c(c2)c2ccccc2n3CC)CC1	0.4%[11.6 µM]	9.28µM*	34.8%	-7.7%	-18.6%
O=C(CNCc1cccs1)NC12CC3CC(CC(C3)C1)C2	5.8%	9.7%	5.86µM*	-10.6%	.
CCOc1ccc(-n2cc(-c3ccccc3)c3c(N4CCC(C)CC4)ncnc32)cc1	.	.	.	0.6%	.
COc1cc(C(=O)Nc2ccc(C(=O)O)cc2)ccc1OC(C)=O	-10.3%	20.5%	2.33µM*	-0.6%	.
COC(=O)C(NS(=O)(=O)c1ccc(N2CCCC2=O)cc1)c1ccccc1 (stereo not given)	9.6%	12.4%	?	0.2%	-1.9%
COc1ccc(C2=Nn3c([n+](C)c4ccccc43)SC2)cc1	-4.7%	0.828µM*	-23.0%	11.7%	-0.9%

Compound activity from PubChem.
